# DT40 TDP1 no CPT = qHTS for Inhibitors of human tyrosyl-DNA phosphodiesterase 1 (TDP1): qHTS in cells in absence of CPT. Potency, µM (top dose mostly 46.2 µM), inactives show at the highest dose activity change, negative = growth inhibition, actives largely listed as inhibitors. 420,000 tested, 15% active. DT40 Tdp1-/- hTDP1 cells, no CPT, ATP luminescence, 48 h; also: potency is read from the fitted curve at half-maximal effect; % is scaled to controls: 0 for no effect and ±100 for the full control effect; nearly all actives have a fitted effect of over 55% in size
#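 Compound effects on proliferation are scored in DT40 Tdp1-/-;hTDP1 cells in the absence of CPT. ATP levels (CellTiter-Glo luminescence) are recorded after a ≥48 hr, 37 °C incubation.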
# HepG2 viability = counter-screen for TGF-b inhibitors: cytotoxicity in HepG2 cells. Potency, µM (doses to about 46.1 µM), inactives show at the highest dose activity change, negative = cytotoxicity, most hits filed as cytotoxic. HepG2 CAGA-GFP viability, ATP luminescence, 18 h. 410,000 tested, 0.76% active. AID 588856; also: potency is read from the fitted curve at half-maximal effect
#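 HepG2 CAGA-GFP cells (1000/well, DMEM with 1% FBS) received compound, then TGF-beta at 500 pg/mL final, and were incubated 18 hours at 37 degrees C. Viability was read by CellTiter-Glo luminescence. Media-only wells were set as complete cell-killing and DMSO as no toxicity.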
# IL-1B inflam inh = blocks inflammasome-driven IL-1 beta release | activity change, % at 57.5 µM | 360,000 tested, 4.7% active | THP-1 LPS/ATP IL-1B secretion, AlphaLISA, 16 h; stronger effect = lower value; in the data active = activity change below about -50%; inconclusive = mostly about -30% to -49%; also: % is scaled to controls: 0 for no effect and ±100 for the full control effect
#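 THP-1 cells pretreated 1 hr with compounds (up to 57.5 uM final), then stimulated with LPS (250 ng/mL final) plus ATP (1.25 mM final); secreted IL-1B measured by AlphaLISA after 16 hr, decreased signal indicating inhibition.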
# TGFb SMAD3 inh = TGF-b pathway inhibition. HepG2 CAGA-GFP TGF-b/SMAD3 reporter, GFP fluorescence, 18 h; TGF-beta stimulated, 500 pg/mL final. Potency, µM (top dose mostly 46.1 µM), for the others: at the highest dose activity, negative = inhibition, hits mostly inhibitors. 410,000 tested, 1.2% active. AID 588855; also: potency is read from the fitted curve at half-maximal effect; % is scaled to controls: 0 for no effect and ±100 for the full control effect; nearly all actives have a fitted effect of over 65% in size
#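 HEPG2 CAGA-GFP cells (1000/well, DMEM with 1% FBS) were pre-incubated 2 h at 37 degrees C, given compound by pin tool, then stimulated with TGF-beta at 500 pg/mL final for 18 h before per-cell GFP fluorescence imaging.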
# DT40 TDP1 CPT = DT40-hTDP1 cell growth loss with CPT | chicken DT40 Tdp1-/-;hTDP1 cells + 20 nM CPT, ATP luminescence, 48 h | Potency, µM (highest dose often 46.2 µM), for inactives: at the top dose activity change, negative = growth inhibition, usual class: inhibitors | AID 686979 | 420,000 tested, 12% active; also: potency is read from the fitted curve at half-maximal effect; % is scaled to controls: 0 for no effect and ±100 for the full control effect; nearly all actives have a fitted effect of over 55% in size
#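 Cell growth measured by CellTiter-Glo luminescence after a minimum 48 h, 37 C compound exposure with 20 nM CPT in Tdp1-knockout DT40 cells stably expressing hTDP1, seeded 400/well; qHTS titration format.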
# TDP1 block = blocks human tyrosyl-DNA phosphodiesterase 1; Q9NUW8; recombinant TDP1, AlphaScreen DNA substrate cleavage; Potency, µM (highest dose often 130 µM), without a hit: top-dose activity change, negative = inhibition, hits mostly inhibitors; 350,000 tested, 0.28% active; AID 485290; also: potency is read from the fitted curve at half-maximal effect; % is scaled to controls: 0 for no effect and ±100 for the full control effect; nearly all actives have a fitted effect of over 40% in size
# Target sequence (Q9NUW8 whole entry, looked up): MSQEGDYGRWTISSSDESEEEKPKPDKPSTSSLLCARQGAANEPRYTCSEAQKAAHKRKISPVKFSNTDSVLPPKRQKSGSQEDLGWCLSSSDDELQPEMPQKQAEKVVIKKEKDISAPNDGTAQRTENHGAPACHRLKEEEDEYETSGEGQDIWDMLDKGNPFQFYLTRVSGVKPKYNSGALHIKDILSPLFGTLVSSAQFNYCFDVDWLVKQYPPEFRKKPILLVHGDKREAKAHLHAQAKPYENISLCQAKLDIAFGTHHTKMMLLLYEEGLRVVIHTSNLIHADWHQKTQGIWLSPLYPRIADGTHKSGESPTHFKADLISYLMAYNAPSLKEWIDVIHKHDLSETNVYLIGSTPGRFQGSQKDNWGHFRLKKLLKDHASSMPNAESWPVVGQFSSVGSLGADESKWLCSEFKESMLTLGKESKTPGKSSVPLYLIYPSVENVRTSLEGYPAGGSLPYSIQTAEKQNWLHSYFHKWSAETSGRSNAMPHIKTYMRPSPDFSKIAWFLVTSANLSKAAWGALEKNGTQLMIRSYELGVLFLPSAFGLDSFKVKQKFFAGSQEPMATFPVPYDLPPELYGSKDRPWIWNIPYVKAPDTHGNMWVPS
#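 AlphaScreen read-out: signal falls as enzyme removes the 3' tyrosine-FITC from a 5'-biotinylated DNA oligo (15 nM, 5 min, RT). Enzyme was E. coli-made recombinant Tdp1 at 1 nM, exposed to compound for 15 min beforehand; beads 10 ug/ml, 10 min.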
# Starred values were filed as active, the others as inactive; ? = inconclusive; / = no result shown; ! = not active in a repeat; [ ] = remark or other dose. Rows were chosen to be rich in hits. Some 18% of all compounds tested hit in one or more screens of this group. Unless noted, calls follow the shape of the dose curve; as a rule, active = well fitted curve in the direction sought with a large enough effect; inconclusive = small, poorly fitted or top-dose-only effect, or another doubt; inactive = no such curve, though single readings can be large; an effect the other way counts as inactive or inconclusive.
SMILES,DT40 TDP1 no CPT,HepG2 viability,IL-1B inflam inh,TGFb SMAD3 inh,DT40 TDP1 CPT,TDP1 block
N#C/C(=C\c1cccs1)C(=O)NCc1ccccc1,21µM*,-1%,-3,14%,12µM*,5%
COc1ccc(C(=O)Nc2cccc(-c3ccc4nncn4n3)c2)cc1OC,-30%,-27%,50,-2%,?,2%
C=CCn1cc(/C=N/NC(=O)COc2cccc3cccnc23)c2ccccc21,16µM*,-7%,-14,0%,15µM*,8%
CC(C)(C)OC(=O)NOCC(=O)N(Cc1ccccc1)CC(O)COc1ccccc1 (configuration not stated),?,-9%,-9,-20%,?,0%
COc1ccccc1CNC(=O)c1cc(-c2ccccc2)nn1Cc1cc(C)no1,?,-1%,-23,0%,?,-2%
CC(=O)N1NC(=Nc2ccccc2)SC1(C)C,16µM*,2%,-75*,-5%,?,-2%
COc1ccc(Cl)c(Cn2c(NCc3ccccn3)nc3c2c(=O)n(C)c(=O)n3C)c1,15µM*,2%,-3,-25%,?,3%
COc1ccc(-n2ncc(C(=O)Nc3cccc(C(F)(F)F)c3)c2C2CCN(C(=O)OC(C)(C)C)CC2)cc1,?,8%,/,-16%,?,-4%
Cc1cnccc1/C=C/c1ccc(N)cc1,?,-23%,/,5%,?,/
Cc1cccc(CCn2c(=O)c3ccccc3n(CC(=O)Nc3ccccc3F)c2=O)c1,?,2%,/,-5%,?,5%
O=C(O)c1cc(/C=N\O)ccc1OCc1ccccc1,-19%,0%,5,-4%,-5%,-4%
C=CC[C@H](CC(=O)OC(C)(C)C)C(=O)OC[C@H]1CCCN1C(=O)[C@@H](CC=C)CC(=O)N(CCO)Cc1ccccc1,21µM*,0%,?,-24%,18µM*,1%
Cc1cc(C(=O)c2cnc(/N=C/N(C)C)s2)c(F)cc1Cl,?,1%,1,-11%,-17%,-1%
Cn1c(CO)c(-c2ccccc2)c2cc([N+](=O)[O-])ccc21,?,-12%,0,-5%,-19%,7%
COc1ccc(NS(=O)(=O)c2cccc(NC(=O)c3cnccn3)c2)cc1Br,18µM*,-29%,-20,?,16µM*,-1%
CC1(C(=O)NCc2ccc(F)c(F)c2)Cc2c(-c3ccccc3)ccnc2O1 (configuration not stated),6.5µM*,-21%,20,10%,10µM*,/
CCc1ccc(S(=O)(=O)Nc2ccc3c(c2)sc(=O)n3C)cc1,15µM*,-40%,/,0%,21µM*,7%
CC(=Nc1ccccc1)C1=C(O)C(Cc2cccc(F)c2)NC1=O (configuration not stated),0.1µM*,-6%,71,-24%,0.0058µM*,/
Clc1ccc(C(c2nnnn2CCc2ccccc2)N2CCSCC2)cc1 (configuration not stated),?,3%,?,-4%,?,5%
COCCCN(C(=S)Nc1c(C)cc(C)cc1C)C(C)c1ccccn1 (configuration not stated),21µM*,-1%,1,-14%,?,-1%
CCOC(=O)/C(C#N)=C1\C(=O)N(Cc2ccccc2)c2ccccc21,9.2µM*,5%,-5,6%,9.2µM*,/
CCCOc1ccc2nc(NC(=O)OC)[nH]c2c1,0.15µM*,/,/,/,0.094µM*,5%
CCCC(=O)Nc1nc2ccc(NC(=O)c3ccc(Br)o3)cc2s1,23µM*,-24%,-61*,-5%,?,7%
CCCCOc1ccc(C(=O)Nc2nnc3n2CCS3)cc1,?,-38%,/,-17%,?,9%
CC(=O)NC[C@H]1O[C@@H](n2ccc(N)nc2=O)[C@H](O)[C@@H]1O,4%,12%,18,8%,5%,/
SMILES,DT40 TDP1 no CPT,HepG2 viability,IL-1B inflam inh,TGFb SMAD3 inh,DT40 TDP1 CPT,TDP1 block
Cc1ccc(CNc2ncnc3ccc(-c4ccc5c(c4)OCO5)cc23)o1,/,/,/,/,/,3%
O=C(Nc1cccc([N+](=O)[O-])c1)c1ccc2c(c1)C(=O)N(c1ccccn1)C2=O,-3%,3%,20,16%,?,-2%
O=C(NCCc1ccccc1)C1CCN(Cc2cc3ccccc3n2Cc2cccc(Cl)c2)CC1,21µM*,-30%,/,-3%,?,4%
COc1cc(S(=O)(=O)Nc2cccc(C)c2)ccc1NC(=O)c1ccncc1,13µM*,20%,-11,-11%,?,8%
CCc1cc(C(=O)N2CCCC(CNC(=O)c3ccc(-c4ccccc4)cc3)C2)no1 (configuration not stated),16µM*,-19%,-23,-5%,?,5%
COc1ccc(/C=N/NC(=O)CCC(=O)Nc2ccccc2)cc1OC,-23%,-18%,-5,-16%,-4%,3%
CC1(Cc2ccc3c(c2)OCO3)C(=O)Nc2c(Cl)ccc(Cl)c21 (configuration not stated),23µM*,-27%,38,-4%,?,/
COC(=O)C(C)Sc1ncnc2c1nnn2-c1ccc(F)cc1 (configuration not stated),?,-28%,-4,?,-59%,-2%
CN(Cc1ccccc1)Cc1nc2c(c(=O)n(C)c(=O)n2C)n1CCc1ccccc1,18µM*,-3%,-10,-14%,13µM*,/
COc1ccccc1N1CCN(C(=O)CCS(=O)(=O)c2cc(Br)cc3c2N(C(=O)C2CC2)CC3)CC1,?,-17%,/,?,16µM*,5%
O=C(Nc1ccccc1N1CCCCC1)c1cccc(Cl)c1,?,8%,13,43%,?,/
COc1ccc(CCNC(=O)c2ccccc2NC(=O)CN2CCN(c3ccccc3O)CC2)cc1,10µM*,-22%,-29,3%,?,3%
C=C[C@@H]1c2c(F)cccc2N(S(=O)(=O)c2ccc(C)cc2)[C@H](c2ccc(OC(C)=O)cc2)C1(C#N)C#N,21µM*,-90%,-7,?,?,0%
COc1ccc(Cc2c(-c3ccc(C#N)cc3)nc3c(Cl)cc(C(F)(F)F)cn23)c(C)c1,18µM*,/,0,/,?,/
COC(=O)[C@@]1(Cc2ccc(F)cc2)[C@H]2c3cc(C(=O)N4CCCC4)n(Cc4cccc5ccccc45)c3C[C@H]2CN1C(=O)c1ccccc1,/,/,/,/,/,14%
CCOC(=O)Cn1nc(-c2ccccc2)c2cnc3ccc(C)cc3c21,?,-8%,27,-3%,?,-7%
